In assay [1] the test system is Human papillomavirus type 1a protein E7 (residues 44-93). Put plainly: HPV1a E7 fragment binders on microarrays, primary screen, biochemical, small-molecule microarray, residues 44-93, 635 nm fluorescence (AID 1108).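 Further: E7 fragment applied at 1 µg/mL in TBST for 1 h at 4 C; score combines spot fluorescence with its signal to noise ratio.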 To be noted: small-molecule microarray binding, fluorescence 635 nm; higher = more signal.
Assay [2] is described as follows: modulators of HCV replicon luciferase signal, primary screen, HCV replication inhibitor project, Huh7 cells, luciferase reporter (AID 1109).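 Further: huh7 hepatoma cells harbouring a luciferase neomycin HCV replicon reporter; luciferase luminescence as measure of HCV replicon replication; test concentration not given here.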 The conditions noted are these: 48 h, higher = more signal. On the technique in general: In antiviral work, replicon cells carry a viral genome segment that copies itself.
In assay [3] the target is Left-right determination factor 2 (Homo sapiens) (UniProt O00292). Put plainly: LEFTY2 binders on small-molecule microarrays, primary screen, biochemical, small-molecule microarray, 635 nm fluorescence scan (AID 1110). The conditions noted are these: LEFTY2 binding, higher = more signal.
Assay [4] concerns the target Calmodulin-1 (Homo sapiens) (UniProt P0DP23). Put plainly: CALM1 binders on microarrays, EGTA buffer, profiling panel, biochemical, small-molecule microarray, Cy5-labelled CALM1 (AID 1111).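 Further: labelled calmodulin applied in Tris saline Tween buffer holding calcium plus EGTA and DTT.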 To be noted: Cy5-CALM1 binding fluorescence, higher = more signal.
For assay [5] the target is unchanged. Description: calcium-bound CALM1 binders on microarrays, profiling panel, artefact control for SMM control-protein annotation, biochemical, small-molecule microarray, Cy5-labelled CALM1, plus calcium (AID 1112).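 Further: score merges spot fluorescence with signal to noise from triplicate slides.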 To be noted: Cy5-CALM1 binding fluorescence, higher = more signal.
Assay [6] can be described thus: small-molecule microarray binders of probe aWnt5a, primary screen, biochemical, biotinylated probe, 635/667 nm fluorescence (AID 1113).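 Further: score merges 667 nm fluorescence intensity with signal-to-noise per printed feature.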 To be noted: higher = more signal.
Assay [7] in a line: small-molecule microarray binders of probe aShh, primary screen, biochemical, biotinylated probe, 635/667 nm fluorescence (AID 1114).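 Further: probe is biotin-labelled aShh protein from a stem cell growth factor screen; measures binding of labelled protein to compounds printed on the slide; score merges feature fluorescence at 667 nm with signal-to-noise.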 To be noted: higher = more signal.
Assay [8] in a line: small-molecule microarray binders of probe aNog, primary screen, biochemical, biotinylated probe, 635/667 nm fluorescence (AID 1115).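 Further: probe is biotinylated aNog protein used at 0.15 µg/mL for 1 h at 4 C; z-score combines 667 nm fluorescence of each spot with its signal to noise.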 The conditions noted are these: higher = more signal.
Assay [9] has as its target Torsin-1A-interacting protein 1 (Homo sapiens) (UniProt Q5JTV8). Description: LAP1 binders from COS7 cell lysate, primary screen, small-molecule microarray, 635/667 nm fluorescence (AID 1116). The conditions noted are these: COS7-hLAP1 lysate binding, 635 nm fluorescence, higher = more signal.
Assay [10] addresses Alpha-bungarotoxin (Bungarus multicinctus) (UniProt P60615). Description: alpha-bungarotoxin binders on microarray, profiling panel, artefact control for SMM control protein annotation, biochemical, small-molecule microarray, Alexa647 label, 635/667 nm fluorescence (AID 1117). The conditions noted are these: alpha-BTX-A647 binding fluorescence, higher = more signal.

Sequence of Torsin-1A-interacting protein 1 (Homo sapiens) (Q5JTV8 whole entry, looked up): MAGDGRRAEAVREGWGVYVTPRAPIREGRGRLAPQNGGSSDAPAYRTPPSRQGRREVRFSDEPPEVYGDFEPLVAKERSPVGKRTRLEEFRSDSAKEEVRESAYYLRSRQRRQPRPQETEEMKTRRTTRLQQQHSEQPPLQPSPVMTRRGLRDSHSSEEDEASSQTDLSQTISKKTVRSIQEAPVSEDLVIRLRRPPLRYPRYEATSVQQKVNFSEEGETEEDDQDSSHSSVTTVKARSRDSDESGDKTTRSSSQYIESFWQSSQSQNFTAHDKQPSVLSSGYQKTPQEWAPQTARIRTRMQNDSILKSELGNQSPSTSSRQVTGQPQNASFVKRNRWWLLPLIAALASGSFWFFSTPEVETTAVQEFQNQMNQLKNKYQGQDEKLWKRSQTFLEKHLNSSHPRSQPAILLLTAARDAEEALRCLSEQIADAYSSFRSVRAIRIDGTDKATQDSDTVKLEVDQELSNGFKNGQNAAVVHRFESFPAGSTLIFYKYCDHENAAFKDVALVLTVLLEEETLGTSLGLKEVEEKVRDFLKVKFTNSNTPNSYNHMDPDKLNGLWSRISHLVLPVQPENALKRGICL
Sequence of Alpha-bungarotoxin (Bungarus multicinctus) (P60615 whole entry, looked up): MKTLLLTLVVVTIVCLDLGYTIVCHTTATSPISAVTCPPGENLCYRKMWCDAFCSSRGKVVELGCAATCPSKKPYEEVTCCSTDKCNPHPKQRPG
Sequence of Left-right determination factor 2 (Homo sapiens) (O00292 whole entry, looked up): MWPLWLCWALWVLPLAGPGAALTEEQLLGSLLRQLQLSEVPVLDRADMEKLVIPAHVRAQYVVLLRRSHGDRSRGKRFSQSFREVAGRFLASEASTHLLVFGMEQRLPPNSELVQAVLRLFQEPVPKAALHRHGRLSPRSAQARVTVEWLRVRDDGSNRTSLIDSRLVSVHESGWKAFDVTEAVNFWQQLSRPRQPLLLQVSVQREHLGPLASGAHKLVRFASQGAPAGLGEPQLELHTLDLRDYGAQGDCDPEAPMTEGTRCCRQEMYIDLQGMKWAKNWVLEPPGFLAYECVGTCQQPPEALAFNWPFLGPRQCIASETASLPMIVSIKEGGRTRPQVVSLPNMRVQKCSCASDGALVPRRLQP

For the compound `[N-]=[N+]=Nc1ccccc1C[C@@]1(C(=O)NCC(O)CO)N=C(c2ccc(OCCCO)cc2)O[C@@H]1c1ccccc1` (stereo not given in full), the composite z-score in assay [1] was 0.355; in assay [3] it was -1.28; in assay [4], 0.754; in [5], 0.0985; in [6], 0.0431; in [7], 0.151. In addition, the composite z-score was 0.0308 in assay [8], 1.48 in assay [9] and -0.422 in [10]. The same compound came in with a z-score in assay [2] of -0.688.
Take `COCCOC(=O)N1C(=O)[C@@]2(c3ccccc31)[C@H](c1ccc(O)cc1)N1[C@H](c3ccccc3)[C@H](c3ccccc3)OC(=O)[C@H]1[C@@H]2C(=O)N1CCCCCCC1`: the composite z-score in assay [1] is 1.34; in assay [3], 1.51; in [4], 2.52; in [5], 1.34; in assay [6], 0.65; in [7] it was 3.03. In addition, the composite z-score in [8] was determined as 3.42; in assay [9], 4.5; in assay [10], 3.04. In addition, the z-score in [2] was -2.23.
For the compound `CC(=O)OCC1C2CC[C@H]3C(OCc4ccc(F)cc4C(F)(F)F)OC[C@]4(C)[C@H]3C2=C(CN4C(=O)OC(C)(C)C)[C@H](C)C1COC(C)=O` (stereo not given in full), the composite z-score in assay [1] was 0.359; in assay [3], -1.65; in assay [4], 1.95; in assay [5], 1.19; in assay [6] it was 0.591; in assay [7] it was 0.338. Moreover, the composite z-score in assay [8] is 0.182; in [9], -0.212; in [10], 0.668. For the same compound, the z-score in assay [2] was -0.834.
In the case of `CC(C)(C)N1CC=CC23O[C@@H]4C=CCOC(=O)[C@@H]4[C@H]2C(=O)N(CCO)[C@@H]3C1=O` (stereo not given in full), the composite z-score is 0.0175 in assay [1]; -1.37 in assay [3]; -0.605 in [4]; 0.546 in assay [5]; -0.15 in assay [6]; 0.0136 in [7]. Moreover, the composite z-score is -0.364 in [8], -0.843 in assay [9] and -0.7 in assay [10]. Also, the z-score in assay [2] was -0.471.
For the compound `[N-]=[N+]=Nc1ccccc1C[C@]1(C(=O)N2CCOCC2)N=C(c2ccc(OCCCO)cc2)O[C@H]1c1ccccc1N=[N+]=[N-]`, the composite z-score was 1.29 in assay [1]; 1.22 in assay [3]; 1.5 in assay [4]; -0.388 in assay [5]; 0.145 in [6]; 0.275 in [7]. Also, the composite z-score is -0.626 in assay [8], 1.9 in assay [9] and 1.84 in assay [10]. The z-score in assay [2] is -2.23.
Turning to `CC(C)=CCCC(C)=CC(O)C1C=CC2C(=O)NC(=O)C2N1Nc1ccccn1` (stereo not given), the composite z-score in [1] is 1.13; in assay [3], 1.45; in assay [4], -0.188; in assay [5] it was -1.15; in assay [6], 0.176; in assay [7] it was -0.153. The composite z-score in assay [8] was -0.0116; in assay [9] it was 1; in [10] it was 1.2. This compound yielded a z-score in assay [2] of -0.156.
For the compound `O=C1[C@@H]2[C@@H](CC(COc3ccccc3)=C([C@H](O)CCc3ccccc3)[C@@H]2CO)C(=O)N1Cc1ccccc1`, the composite z-score in [1] was 0.778; in assay [3], 0.399; in assay [4], 0.615; in assay [5] it was -0.346; in [6], -0.1; in assay [7] it was -0.0553. The composite z-score in assay [8] was -0.172; in assay [9], 0.47; in assay [10] it was 0.495. The z-score in assay [2] is -2.21.
For `C=CCN1C(=O)[C@@]2(O[C@@H](CCn3cc([C@H](O)c4ccccc4)nn3)[C@H]([Si](C)(C)c3ccc(OC)cc3)[C@H]2C)c2cc(N3C(=O)c4cccc5cccc3c45)ccc21`, the composite z-score in [1] was -0.18; in assay [3], -0.898; in assay [4], 0.178; in assay [5] it was 0.872; in assay [6] it was -0.178; in [7], -0.138. Moreover, the composite z-score in assay [8] was 0.205; in assay [9], -0.236; in [10] it was -0.0541. For the same compound, the z-score in assay [2] was -3.74.
For the compound `C=CC[C@@]12N=C(c3ccc(OCCCO)cc3)O[C@@H]1c1ccccc1N(CCC)C2=O`, the composite z-score in assay [1] is 1.35; in [3] it was 0.271; in [4] it was 0.106; in assay [5], -0.242; in [6], -0.0485; in assay [7], 0.337. In addition, the composite z-score is 0.164 in [8], 1.2 in [9] and 1.77 in [10]. For the same compound, the z-score in assay [2] is -2.18.
Take `CCCCCC1=C2CNC(CC(C)C)(C(=O)OC)C=C2C(C)C1=O` (stereo not given): the composite z-score in [1] was 1.2; in assay [3], -0.869; in assay [4] it was 1.64; in assay [5] it was 1.22; in assay [6], -0.0165; in [7], 1.16. For the same compound, the composite z-score in [8] is 0.154; in assay [9] it was 0.932; in [10] it was 0.195. Besides, the z-score in assay [2] was -0.897.
`COC(=O)[C@@]1(Cc2ccccc2)[C@H]2c3cc(C(=O)N4CCCC4)n(Cc4ccc(OC)c(OC)c4)c3C[C@H]2CN1C(=O)c1ccccc1`: the composite z-score in assay [1] is 1.44; in assay [3] it was -0.737; in [4], 1.39; in assay [5] it was 0.852; in assay [6], 0.421; in assay [7], 0.853. Besides, the composite z-score in assay [8] was determined as 1.85; in assay [9], 1.38; in [10], 0.315. The z-score in assay [2] is -2.27.
Take `CC(=O)NCCCC[C@@H]1NC(=O)[C@H]2C[C@@H](C(=O)NCCCCCCNC(=O)CS)[C@@H](c3cccc(OCCO)c3)N2C1=O`: the composite z-score in [1] was 1.05; in assay [3] it was -0.0449; in [4], 0.83; in assay [5], 0.395; in assay [6] it was 0.127; in [7], 0.0444. The composite z-score in assay [8] is -0.0926; in assay [9], 2.1; in [10] it was 0.298. In [2], this compound came in with a z-score of -0.199.
`O=C1C2C=CC(C(O)c3cccs3)N(Nc3ccc([N+](=O)[O-])cc3)C2C(=O)N1c1ccccc1` (stereo not given): the composite z-score in [1] was 0.759; in assay [3], 0.318; in [4] it was 0.439; in assay [5], 0.123; in assay [6], -0.0179; in [7], 0.0684. Besides, the figures for the composite z-score in assay [8], in assay [9] and in assay [10] were 0.668, 1.01 and 0.69, respectively. The same compound registered a z-score in [2] of -0.6.
For the compound `COC(=O)C(CC#Cc1ccc2c(c1)[C@]1(C(=O)N2)[C@H](C(=O)NC[C@H](O)c2ccccc2)[C@H]2C(=O)O[C@H](c3ccccc3)[C@H](c3ccccc3)N2[C@@H]1c1ccccc1OCCO)C(=O)OC`, the composite z-score was 1.45 in assay [1]; 0.441 in assay [3]; 0.413 in assay [4]; -0.0643 in assay [5]; -0.1 in assay [6]; -0.167 in assay [7]. The figures for the composite z-score in assay [8], in assay [9] and in assay [10] were 0.149, 1.67 and 1.61, respectively. In assay [2], this compound registered a z-score of -1.92.
